Results as given in PubChem BioAssay AID2599 (Sanford-Burnham Center for Chemical Genomics, 2010).
Among all 330,000 compounds or so, about 5,800 (1.8%) were called active. This is one part of a sample in which actives are shown more often than they occur.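 The calls were made as follows: active = inhibition above about 50% at the single tested dose (limit read from the data); inactive = the rest.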

Target: Sentrin-specific protease 6 (Homo sapiens) (UniProt Q9GZR1)
Assay: SENP6 protease inhibitors, primary screen, biochemical, luminescence, uHTS (AID 2599);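 also: plate controls were DMSO wells with enzyme for no effect and DMSO wells lacking enzyme for full effect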
Settings: Recombinant SENP6 catalytic domain, aminoluciferin luminescence; at 10 µM; hits give high values

Chain of Sentrin-specific protease 6 (Homo sapiens) (Q9GZR1 628-1112 limits assumed): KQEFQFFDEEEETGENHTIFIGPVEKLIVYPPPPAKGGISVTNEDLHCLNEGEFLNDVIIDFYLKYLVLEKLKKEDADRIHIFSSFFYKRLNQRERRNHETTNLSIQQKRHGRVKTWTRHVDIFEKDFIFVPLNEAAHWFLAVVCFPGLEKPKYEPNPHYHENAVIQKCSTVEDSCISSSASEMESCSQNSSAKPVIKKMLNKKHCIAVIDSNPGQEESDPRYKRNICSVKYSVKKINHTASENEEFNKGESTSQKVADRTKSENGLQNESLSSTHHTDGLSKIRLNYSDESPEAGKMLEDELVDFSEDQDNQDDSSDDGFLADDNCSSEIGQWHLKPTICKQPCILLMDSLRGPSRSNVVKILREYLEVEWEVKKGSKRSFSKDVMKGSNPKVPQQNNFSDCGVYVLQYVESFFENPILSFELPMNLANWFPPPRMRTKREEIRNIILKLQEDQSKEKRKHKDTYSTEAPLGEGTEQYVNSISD

SMILES | inhibition
CCCN1Cc2cccc(C(=O)NCc3ccccc3)c2C1=O | 10.8% (inactive)
O=C(/C(=C/c1cccc(Cl)c1)c1nc2ccccc2[nH]1)c1ccccc1 | -2.12% (inactive)
O=C(Nc1ccccc1)Nc1ccccc1C(=O)NCc1ccco1 | 75.2% (active)
Nc1ccc(S(=O)(=O)Nc2nccc(/C=C/c3ccc(Br)s3)n2)cc1 | 4.55% (inactive)
COc1ccc2[nH]c(C(=O)Nc3ccccc3Cl)cc2c1 | -36% (inactive)
COc1ccc(OCC(=O)NN2Cc3ccccc3C2=N)cc1 | -3.36% (inactive)
CC1CCC(NC(=O)CNC(=O)c2ccc3ccccc3c2)CC1 (configuration not stated) | -5.64% (inactive)
Cc1noc(C)c1COC(=O)COc1ccc(-c2ccccc2)cc1 | 4.53% (inactive)
CNC(C)C#Cc1ccc2sc3cc(OC)c(OC)cc3c(=O)c2c1 (configuration not stated) | 78.2% (active)
CC(C)n1cnc2c(NCc3ccccc3)cc(OCC3CCN(C)CC3)cc21 | 77.9% (active)
COC(=O)c1c(NC(=O)c2ccccc2F)sc2c1C(C(=O)OC)CC2 (configuration not stated) | -5.07% (inactive)
O=C(Nc1nnc(Cc2ccccc2)s1)c1cnccn1 | -4.43% (inactive)
Cc1ccc(NC(=O)CS(=O)CC(=O)N(c2ccccc2)C(C)C(=O)NC2CCCC2)cc1 (configuration not stated) | -5.91% (inactive)
Cc1ccccc1NCC(=O)N/N=C\c1ccc([N+](=O)[O-])s1 | 44% (inactive)
CCn1nccc1C(=O)Nc1ccc(S(=O)(=O)NC23CC4CC(CC(C4)C2)C3)cc1 | 1.42% (inactive)
O=S(=O)(Nc1ccc(O)c2ccccc12)c1ccc(OC(F)(F)F)cc1 | 74.9% (active)
N#Cc1cc([N+](=O)[O-])ccc1NCC1CCCO1 (configuration not stated) | -15.1% (inactive)
Nc1c(C(=O)OCC(=O)Nc2ccc(OC(F)F)cc2)[nH]c(=O)[nH]c1=O | 4.9% (inactive)
CC(=O)n1c(C=Nc2ccccc2)c(O)c2ccccc21 | -2.55% (inactive)
CCc1ccc(CN(C)C(=O)C2CCC(=O)N(Cc3cccc(OC)c3)C2)nc1 (configuration not stated) | -7.64% (inactive)
CC1(C)C=C2[C@H]3CC[C@@H]4[C@@]5(C)CCC(=O)C(C)(C)[C@@H]5CC[C@@]4(C)[C@]3(C)CC[C@@]2(C(=O)O)CC1 | 12.4% (inactive)

SMILES | inhibition
COc1ccc2oc(C(=O)NCc3ccco3)c(C)c2c1 | -9.13% (inactive)
Cc1ccc(-c2cn(S(=O)(=O)c3cccc([N+](=O)[O-])c3)nc2N)cc1 | -7.28% (inactive)
O=C1/C(=C/c2cccs2)CCc2ccccc21 | 94.5% (active)
Clc1ccc(Nc2ccc3ccccc3n2)cc1 | 89.2% (active)
COc1ccccc1-c1nnc(-c2ccc(F)cc2)o1 | 40.7% (inactive)
CCS(=O)(=O)Nc1ccc(C(=O)NCCSc2ccccc2)cc1 | 11.9% (inactive)
CCOC(=O)[C@H]1[C@H]2COc3cc(OC)ccc3[C@@H]2N2C(=O)CN(Cc3ccc(Cl)cc3)C(=O)[C@@]12C | -7.07% (inactive)
Fc1cccc(Cl)c1COc1ccc(-c2nnco2)cc1 | -29.1% (inactive)
CCN1C(=O)c2cccc3c(N)ccc1c23 | 80.3% (active)
CCOC(=O)C(NS(=O)(=O)c1ccc(C)cc1)(C(F)(F)F)P(=O)(OCC(C)C)OCC(C)C (configuration not stated) | 8.36% (inactive)
CN(c1ccccc1)S(=O)(=O)c1cc(C(=O)Nc2nc3ccccc3[nH]2)ccc1Cl | 0.946% (inactive)
Cc1ccc(C(=O)CNc2ccc(F)cc2)cc1 | 6.04% (inactive)
CC1(C)OC(=O)C(=CNC(CO)C(=O)O)C(=O)O1 (configuration not stated) | -15.5% (inactive)
CCC(=O)Nc1nnc(S(=O)(=O)N2CCCc3ccccc32)s1 | -3.06% (inactive)
CC(C)C(=O)NCc1cc(-c2ccc(Cl)cc2)no1 | -26.7% (inactive)
CCC(C)Cn1c(O)cc2nn(-c3nc4ccccc4s3)c(=O)c-2c1C (configuration not stated) | -3.5% (inactive)
CCOC(=O)C1(Cc2cccc(OC)c2)CCCN(S(=O)(=O)c2cccnc2)C1 (configuration not stated) | -9.47% (inactive)
Cn1cc[n+](C)c1COc1ccc(C=O)cc1 | -1.65% (inactive)
COc1cc(C(=O)NCC2(c3ccccc3)CCCC2)ccc1OC(C)C | 2.81% (inactive)
CC(C)C(=O)NC(NC(=S)NC1CCS(=O)(=O)C1)C(Cl)(Cl)Cl (configuration not stated) | -19.9% (inactive)
CCc1ccc(NC(=O)C(=O)NNC(=O)c2cccs2)cc1 | 85.8% (active)

SMILES | inhibition
CCOC(=O)C(C)N(c1ccccc1Cl)S(C)(=O)=O (configuration not stated) | 14.8% (inactive)
Nc1nc(NCC(=O)O)nc(N2CCCCCC2)c1[N+](=O)[O-] | 11.1% (inactive)
CCCn1nnnc1NCc1ccc(CC)cc1 | -6.18% (inactive)
Cc1c(C(C)CCCO)oc(=O)c2c1Oc1c(C)c(C(C)C[C@@H](C)O)oc(=O)c1C2 (some centres not stated) | 13.7% (inactive)
CCn1c(CN2C(=O)CSc3ccccc32)n[nH]c1=S | 5.59% (inactive)
Cn1cc(CN2CCCC(CO)C2)c(-c2ccc(Oc3ccccc3)cc2)n1 (configuration not stated) | -24.4% (inactive)
COc1ccccc1N1CC(O)=C(c2nc3ccccc3s2)C1=N | -18.4% (inactive)
Cc1cccc(NC(=O)Cc2ccc(Br)cc2)n1 | 16% (inactive)
COC(=O)c1ccccc1NC(=O)C1CCN(S(=O)(=O)c2cc(OC)ccc2OC)CC1 | -0.874% (inactive)
N#C/C(=C(/O)Cc1cccc2ccccc12)c1nc2ccccc2s1 | 1.83% (inactive)
Cc1cc(C(=O)N/N=C\C(Br)=C\c2ccccc2)c(C)o1 | 54.2% (active)
Cc1ccc2cc3cc(C(=O)N4CCCCCC4)oc3nc2c1 | 57.1% (active)
Cc1noc(C)c1CSc1nc2cc(S(=O)(=O)N3CCOCC3)ccc2o1 | 3.51% (inactive)
COc1ccc(CCNC(=O)CS(=O)(=O)Cc2nc(-c3ccc(C)cc3)oc2C)cc1OC | 8.83% (inactive)
COc1cc(C#Cc2ccc3cc(CCCO)oc(=O)c3c2)cc(OC)c1 | 74% (active)
Cc1[nH]c(C)c(S(=O)(=O)N2CCC(C)CC2)c1C(=O)N1CCCC1 | 0.187% (inactive)
CC[N+](C)(CC)CCC[n+]1c(-c2ccccc2)c2cc(N)ccc2c2ccc(N)cc21 | 89.2% (active)
CC(=O)c1sc(NC(=O)c2ccc(C)cc2)nc1C | 62% (active)
CCc1nnc(NC(=O)CSc2nnnn2-c2cccc(C(C)=O)c2)s1 | -12.9% (inactive)
CC(=O)Nc1ccc(NC(=O)C(NS(=O)(=O)c2ccc3c(c2)OCCO3)C(C)C)cc1 (configuration not stated) | 16.7% (inactive)
